Activity calls are given as the source filed them. Rule for the calls: active = hit-call score of the fitted dose curve at least 0.9, where 1 is the maximum; inactive = score below 0.9.
Assay: ATG_TGFb_CIS: Attagene CIS-FACTORIAL HepG2 Assay for human Transforming Growth Factor (TGF) (AID 2282967)
Settings: HepG2 Attagene CIS TGFb reporter, mRNA transcription; actives raise or lower the signal
Protocol: ATG_CIS is a cell-based, multiplexed-readout assay that uses HepG2, a human liver cell line, with measurements taken at 24 hours after chemical dosing in a 24-well plate.ATG_TGFb_CIS is one of 52 assay component(s) measured or calculated from the ATG_CIS assay. It is designed to make measurements of mRNA induction, a form of inducible reporter, as detected with fluorescence intensity signals by Reverse transcription polymerase chain reaction (RT-PCR) and Capillary electrophoresis technology.Data from the assay component ATG_TGFb_CIS was analyzed into 1 assay endpoint. This assay endpoint, ATG_TGFb_CIS, was analyzed with bidirectional fitting relative to DMSO as the negative control and baseline of activity. Using a type of inducible reporter, measures of mRNA for gain or loss-of-signal activity can be used to understand the reporter gene at the transcription factor-level as they relate to the gene TGFB1. Furthermore, this assay endpoint can be referred to as a primary readout, because this assay has produced multiple assay endpoints where this one serves a reporter gene function. To generalize the intended target to other relatable targets, this assay endpoint is annotated to the growth factor intended target family, where the subfamily is transforming growth factor beta.
Human liver HepG2 cells are transiently transfected with multiple reporter transcription units (MRTUs) in 6-well plates using FuGene 6 reagent (Roche; 3 ml FuGene/1 mg DNA). The MRTU constructs are regulated by a cis-regulating element (promoter). […] A major difference between the CIS and TRANS system is that in CIS activities of endogenous TFs are measured, whereas the TRANS assay evaluates changes in activities of exogenous, chimeric NR-Gal4 proteins. […] At the end of 24 hour incubation, total RNA was isolated using TriZol reagent (Invitrogen). The isolated RNA is then reverse-transcribed using oligo(dT) primer and Mo-MLV reverse transcriptase (Invitrogen) with DNAse I (Ambion) treatment for 30 min. The one-tenth of the produced cDNA was amplified by PCR using Taq DNA polymerase (Invitrogen) and two reporter sequence-specific primers. The PCR products were fluorescently labeled by primer extension with 6-arboxyfluorescein (6-FAM) 5'-labeled reporter sequence-specific primer (2 min at 95 C, 20 s at 68 C and 10 min at 72 C) and these products were digested with 5U of HpaI (New England Biolabs) for 2h at 37 C. The fragments were purified using Qiaquick PCR columns (Qiagen), analyzed on an ABI 3130xL genetic analyzer (Applied Biosystems) with peak positions identified by using a set of X-rhodamine (ROX)-labeled MapMarker1000 molecular weight standards (BioVentures). The raw capillary electrophoresis data was processed using Attagraph software (Attagene).

| Compound | outcome | AC50 |
| --- | --- | --- |
| C=CC(=O)NCOCC(C)C | inactive | – |
| CC(C)(C)NC(N)=O | inactive | – |
| C=C(C)[C@@H]1CCC2=CC(=O)C[C@@H](C)[C@]2(C)C1 | – | 152 µM (active) |
| CCCCCCCCCC=O | inactive | – |
| COc1ccc(O)cc1 | inactive | – |
| NC(=O)Nc1ccc(Cl)cc1 | inactive | – |
| O=C(O)c1cccc(C(F)(F)F)c1 | inactive | – |
| OCCOCCOCCOCCO | inactive | – |
| CCCC[n+]1ccccc1 | inactive | – |
| CCCCC(CC)COC(=O)/C=C\C(=O)OCC(CC)CCCC (stereo not given) | inactive | – |
| Cc1ccc2ccccc2n1 | inactive | – |
| NNc1nc(-c2ccc(N)cc2)cs1 | inactive | – |
| COC(=O)C1=C(C)NC(C)=C(C(=O)OCCN(C)Cc2ccccc2)C1c1cccc([N+](=O)[O-])c1 (stereo not given) | – | 131 µM (active) |
| COC(=O)c1ccc(C)cc1 | inactive | – |
| CCCCN | inactive | – |
| CN1[C@@H]2CC(OC(=O)[C@H](CO)c3ccccc3)C[C@H]1[C@@H]1O[C@@H]12 (stereo not given in full) | inactive | – |
| O=C(O)COCCN1CCN(C(c2ccccc2)c2ccc(Cl)cc2)CC1 (stereo not given) | inactive | – |
| O=C(O)C[C@H](O)C[C@H](O)/C=C/c1c(C2CC2)nc2ccccc2c1-c1ccc(F)cc1 | inactive | – |
| CCCC(=O)C(C)=O | inactive | – |
| CC(C)(C)C(=O)c1ccccc1 | inactive | – |

| Compound | outcome | AC50 |
| --- | --- | --- |
| N#Cc1ccccc1 | inactive | – |
| CC[C@]12CCCN3CCc4c(n(c5ccccc45)[C@@](O)(C(=O)OC)C1)[C@@H]32 | inactive | – |
| CCCCCCOC(=O)CCCCC | inactive | – |
| OCc1cccnc1 | inactive | – |
| COc1ccc(Cl)cc1C | inactive | – |
| Nc1cccc(S(=O)(=O)c2cccc(N)c2)c1 | inactive | – |
| CC1CC(OC(=O)c2ccccc2O)CC(C)(C)C1 (stereo not given) | inactive | – |
| COc1ccc(OC)c(OC)c1 | inactive | – |
| CCCc1ccccc1O | inactive | – |
| CC(=O)C=CC1=C(C)CCCC1(C)C | inactive | – |
| COC(=O)Cc1cccc2ccccc12 | inactive | – |
| O=C1CCCCCCCCCCCCCCO1 | – | 158 µM (active) |
| Clc1sc(Cl)c(Cl)c1Cl | inactive | – |
| C=CC(=O)OCCOCCOCC | inactive | – |
| NC(N)=NC(=O)c1nc(Cl)c(N)nc1N | inactive | – |
| O=C1c2ccccc2C(=O)N1SC1CCCCC1 | – | 144 µM (active) |
| BrC1CCC(Br)C(Br)CCC(Br)C(Br)CCC1Br (stereo not given) | inactive | – |
| c1ccc(CCCc2ccccn2)cc1 | – | 148 µM (active) |
| CC1(C)[C@H](C(=O)OCc2cccc(Oc3ccccc3)c2)[C@@H]1C=C(Cl)Cl | inactive | – |
| CC1CCC(C(C)(C)O)CC1 (stereo not given) | inactive | – |
